Experimental data from PubChem BioAssay (Tox21).
Inconclusive results are not listed. Values without a mark were called inactive. The source made the active and inactive calls. Calls follow the shape of the dose curve; as a rule, active = well fitted cell-killing curve with a large enough effect in the repeat runs; inconclusive = weak or mixed curves, or effect the other way; inactive = no such curve, though single readings can be large or run the other way.

Test: qHTS assay to identify small molecule antagonists of the glucocorticoid receptor (GR) signaling pathway - cell viability counter screen (AID 720693); also: nearly all actives have a fitted effect of over 55% in size
Conditions: GR-bla HeLa viability, CellTiter-Glo luminescence, 18 h, with 5 nM dexamethasone present; series mostly up to 58.5 µM; viability change, negative = cytotoxic: at the top concentration
Text: National Center for Advancing Translational Sciences [NCATS]
NIH Chemical Genomics Center [NCGC]
U.S. Environmental Protection Agency [EPA]
National Institutes of Environmental Health Sciences [NIEHS]
National Toxicology Program [NTP]
U.S. Food and Drug Administration [FDA]
The Glucocorticoid receptor (GR) is one of the members of the nuclear receptor family of ligand-dependent transcription factors. GR plays a critical role in carbohydrate, protein and lipid metabolisms and programmed cell death. CellSensor GR-bla HeLa cell line (Invitrogen) contains a beta-lactamase reporter gene under the control of the glucocorticoid response element stably integrated into HeLa cells, a cervical cancer cell line that expresses glucocorticoid receptor. The activation of the reporter gene under culture conditions can be detected by fluorescence intensity. This cell line has been used to screen the Tox21 10K compound library and to identify the compounds that inhibit the GR signaling. The cytotoxicity of the Tox21 compound library against the GR-bla HeLa cell line was tested in parallel by measuring the cell viability using CellTiter-Glo assay in the same wells.
Tox21 Assay Protocol Summary:
The GR-bla HeLa cells were dispensed at 1500 cells/5 ul/well in 1536-well black wall/clear bottom plates using a Multidrop Combi (ThermoFisher Scientific, Waltham, MA) dispenser. After the assay plates were incubated at a 37 C/5% CO2 incubator for 4 hours, 23 nL of compounds dissolved in DMSO, positive controls or DMSO only was transferred to the assay plate by a pintool station (Kalypsys, San Diego, CA), followed by addition of 1 uL of dexamethasone (5 nM, final concentration in the well). The plates were incubated at 37 C for 18 hours. After 1 uL of LiveBLAzerTM B/G FRET substrate was added using a Flying Reagent Dispenser (Aurora Discovery, San Diego, CA), the plates were incubated at room temperature (RT) for 2 hours, and fluorescence intensity was measured by an Envision plate reader (PerkinElmer, Shelton, CT). After measurement of bla assay, 3 ul CellTiter-Glo (Promega, Madison, WI) was added to measure the cytotoxicity and the plates were then incubated at RT for 30 min. The luminescence was measured using a ViewLux (Perkin Elmer) plate reader.
% is scaled to controls: 0 for no effect and ±100 for the full control effect.

| Structure (SMILES) | viability change, negative = cytotoxic | outcome |
| --- | --- | --- |
| CC(C)(C)CC(C)(C)N | 3.65% | – |
| CCCc1ccccc1O | 2.67% | – |
| CC(C)[C@H](N)C(=O)OCCOCn1cnc2c(=O)[nH]c(N)nc21 | -9.69% | – |
| Oc1ccc2c(c1)OC[C@@H](N1CCC(O)(c3ccc(F)cc3)CC1)[C@H]2O | 12.7% | – |
| CC12CCC(CC1=O)C2(C)C (stereo not given) | 0.277% | – |
| OC/C=C/c1ccccc1 | – | inactive |
| NS(=O)(=O)c1cc(C2(O)NC(=O)c3ccccc32)ccc1Cl (stereo not given) | -1.09% [at 27 µM] | – |
| Nc1nc2c(ncn2CCC(CO)CO)c(=O)[nH]1 | 11% | – |
| CCCCCC[C@@H](CCC)C(=O)O | -12.4% | – |
| O=[N+]([O-])c1ccc(Oc2ccc([N+](=O)[O-])cc2)cc1 | 11.6% [at 78.9 µM] | – |
| Cc1cc(C)cc(OCC2CNC(=O)O2)c1 (stereo not given) | 9.19% | – |
| CO[Si](OC)(OC)OC | -11.7% | – |
| CCCC(=O)O[C@]1(C(=O)CCl)[C@@H](C)C[C@H]2[C@@H]3CCC4=CC(=O)C=C[C@]4(C)[C@@]3(F)C(=O)C[C@@]21C | -4.02% | – |
| O=C(O)c1ccc[n+]([O-])c1 | -0.587% | – |
| CC(C)COC(=O)C(C)C | 0.58% | – |
| CC(C)c1ccc2oc3nc(N)c(C(=O)O)cc3c(=O)c2c1 | -13.7% | – |
| CC(C)N1C(=O)c2ccccc2C1=O | 0.408% | – |
| COc1cc(C(=O)N2CCOCC2)cc(OC)c1OC | – | inactive |
| CC(C)(O)Cc1ccccc1 | -4.39% | – |
| C=C(C)C(=O)OCCC(C)OC(=O)C(=C)C (stereo not given) | -2.21% | – |

| Structure (SMILES) | viability change, negative = cytotoxic | outcome |
| --- | --- | --- |
| CC(C)(C)OC(=O)N1C[C@@H](F)C[C@H]1C(=O)O | 12.4% [at 78.9 µM] | – |
| COc1ccc(COC=O)cc1 | -1.4% | – |
| C=C(C)C(=O)NCCC[N+](C)(C)C | -0.334% | – |
| CCC(C(=O)NC(N)=O)c1ccccc1 (stereo not given) | – | inactive |
| COc1cc(C)cc(O)c1 | 17.8% | – |
| OC1OC[C@@H](O)[C@H](O)[C@H]1O (stereo not given in full) | 0% | – |
| Cc1ccc(Nc2ccc(O)c3c2C(=O)c2ccccc2C3=O)cc1 | -3.27% | – |
| CCCC=O | 10.1% | – |
| CCN(CC)S(=O)(=O)c1ccc(C(=O)O)cc1 | 5.1% | – |
| CC(C)=CC(=O)O | 6.87% | – |
| O=C(O)/C=C/c1ccc(/C=C/C(=O)O)cc1 | -3.6% | – |
| c1cc(CN2CCCCC2)cc(OCCCNc2nc3ccccc3s2)c1 | -12.3% | – |
| C#CC(O)C(CC)CCCC (stereo not given) | 1.34% | – |
| CCCCCCCCN(C)CCCCCCCC | -8.04% [at 78.9 µM] | – |
| CC(C)(C)C(=O)/C=C/c1ccc(Cl)cc1 | 14.5% | – |
| CCCCCCOC(=O)CC(CC(=O)OCCCCCC)(OC(=O)CCC)C(=O)OCCCCCC | -7.33% | – |
| CCC(=O)Nc1cccc(N)c1 | 15.8% | – |
| CC(=O)OC(C)(C)C | 6.67% | – |
| O=C1OC(=O)c2cc([N+](=O)[O-])ccc21 | -0.299% | – |
| Cc1ccc(N)cc1[N+](=O)[O-] | 0.305% [at 78.9 µM] | – |
